# Inconclusive results are not listed. A call without a number means that no potency is given here. The source made the active and inactive calls. Calls follow the shape of the dose curve; as a rule, active = well fitted cell-killing curve with a large enough effect; inconclusive = small, poorly fitted or top-dose-only effect; inactive = flat fitted curve, though single readings scatter. Peptide text beside a SMILES is read from it. * marks the point of attachment. Hexanoyl = CCCCCC(=O)*
# Assay: KB-8-5-11 Cancer Cell Toxicity qHTS against the NCATS CANVASS Library (AID 1347364); also: nearly all actives have a fitted effect of over 75% in size
# Details: KB-8-5-11 MDR cells viability, CellTiter-Glo, 72 h; series mostly up to 46.1 µM
# From the text: Natural products and their derivatives continue to be wellsprings of nascent therapeutic potential. However, many laboratories have limited resources for biological evaluation, leaving their previously isolated or synthesized compounds largely or completely untested. To address this issue, the Canvass library of natural products was assembled (https://tripod.nih.gov/canvass), in collaboration with academic and industry researchers, for quantitative high-throughput screening (qHTS) across a diverse set of cell-based and biochemical assays. The pure (>85% purity by liquid chromatography/mass spectrometry [LC/MS]) Canvass library of 346 natural products were submitted by 45 academic laboratories and companies around the world. We collected pure natural products to circumvent deconvolution and structure elucidation due to time and resource limitations. The library was formatted into 1536-well plates and evaluated in 50 qHTS (in an 11-pnt concentration series) bioassays with broad scope of disease-relevant mechanisms. The resulting data set from 50 different assays was then systematically analyzed to identify overall trends and specific natural products with interesting biological activities. Reported herein are the results of each individual qHTS and their corresponding assay protocol. […] National Center for Advancing Translational Sciences (NCATS), Rockville, MD National Institute of Health (NIH), Bethesda, Maryland
# Cancer Cell Toxicity qHTS protocol 1. In a 1536 well, tissue culture treated white solid bottom plates (Corning 7494), 5 uL of KB-8-5-11 cell solution (final concentration of 500 cells / well) was dispensed using the Multidrop Combi dispenser (Thermo Fisher Scientific) into columns 3-48, rows 1-32. DMEM + 10% FBS + 100 U/mL penicillin / 100ug/mL streptomycin media solution was dispensed into column 1-2, row 1-32 also using the Multidrop Combi dispenser. For follow-up confirmation, KB 8-5-11 was also plated in medium supplemented with 1uM tariquidar. 2. Control and Compounds were pin transferred (~23nL volume) to the assay plates via Wako Pin-tool (Wako Automation, Richmond VA) equipped with a 1536 pin head. The compounds were transferred to columns 5-48 resulting in a final concentration ranging from 0.17 nM to 103 uM. Dose response titration of Bortezomib was pin transferred into column 3, rows 1-32 (2mM; 1:2 dilution; 16 points; n = 2) resulting to a final concentration range of 0.3nM - 9.2uM. 3. The assay plates were further incubated in the at 37C, 5% CO2, 95% Rh for 72 hr. 4. After incubation, 2.5uL of CellTiter-Glo reagent (Promega) was added to the assay plates (column 1-48, rows 1-32) using the Multidrop Combi dispenser. 5. The assay plates were incubated at room temperature for 10 minutes. 6. Luminescence signal was acquired via the ViewLux plate reader (PerkinElmer) using a clear emission filter, 1 sec exposure, and 1x binning settings.
# Potency is read from the fitted curve at half-maximal effect.
SMILES,Potency,outcome
C=C1CC[C@@H](Br)C(C)(C)[C@]12CC=C(C)C(=O)C2,inactive,
COc1cc2c(cc1OC)[C@@H](c1ccc3c(c1)OCO3)C(C)C(C)C2=O (stereo not given in full),18.7 µM (active),
C[C@@]1(CCC(=O)Nc2c(O)ccc(C(=O)O)c2O)C(=O)C=C[C@]23C[C@H]4C[C@H](O[C@@]4(C)C2)C31 (stereo not given in full),inactive,
COC(=O)[C@@]1(C)CCC[C@]2(C)c3cc(OC)ccc3CC[C@@H]12,inactive,
C[C@@]12CCC[C@@](C)(C(=O)OP(=O)(O)OC[C@H]3O[C@@H](n4cnc5c(N)ncnc54)[C@H](O)[C@@H]3O)[C@H]1C[C@@H](O)[C@@]13C[C@@H](CC[C@@H]21)[C@](C)(O)C3,inactive,
C[C@@]12CCC[C@@](C)(C(=O)O)[C@H]1CC[C@@]13C[C@@H](CC[C@H]12)[C@](C)(O)C3,inactive,
C=C1C[C@]23C=CC(=O)[C@@](C)(CCCC(C)C(=O)N[C@@H](CO)C(=O)O)[C@@H]2C[C@@H]1CC3 (stereo not given in full),inactive,
COc1cc(C2C3=C(Cc4cc5c(cc42)OCO5)C(=O)OC3)cc(OC)c1OC (stereo not given),0.105 µM (active),
Cc1cc(O)cc2c1C(=O)c1c(O)cc(O)cc1C2=O,inactive,
CN1CC[C@]2(c3cccc4c3N[C@H]3N(C)CC[C@@]43[C@]34CCN(C)[C@H]3Nc3ccccc34)c3ccccc3N[C@H]12,18.7 µM (active),
C/C=C1/CN2C3CC1C1C=CC(=O)N4c5ccccc5[C@@]3(C[C@@H]2C2=C[C@H]3C5CC6N(CC[C@@]67c6ccccc6N(C2=O)[C@@H]37)C/C5=C/C)[C@H]14 (stereo not given in full),9.35 µM (active),
C/C1=C/[C@@H](C)[C@H](O)[C@@H](O)/C=C/CC/C=C/C(=O)O[C@@H]1[C@H](C)C(=O)/C=C/CC1CC(=O)NC(=O)C1,inactive,
C=CC(CCCCC)C1C(=O)NC(=O)C1C(=O)C1C2C(C)CC(C(=O)O)CC2CC1(O)C(=O)/C=C/C (stereo not given),inactive,
C/C=C/[C@H]1[C@H]2C(=O)c3c(O)c(C)c(O)c(C)c3[C@]1(C(=O)O)C(=O)C=C2C,inactive,
COc1cc(C2OCC3C(c4ccc(O)c(OC)c4)OCC23)ccc1O (stereo not given),,inactive [at 9.19 µM]
C[n+]1cc2cc(C(N)=O)[nH]c3c(=N)c(Cl)c(N)c1c23,inactive,
O=C1CC2OCC=C3CN4C5CC3C2[C@@H]2N1c1ccccc1[C@]52C[C@@H]4C1=C[C@H]2C3CC4N(CC[C@@]45c4ccccc4N(C1=O)[C@@H]25)C/C3=C/CO (stereo not given in full),18.7 µM (active),
CN1CC[C@@]23c4ccccc4N[C@@H]1[C@@]21CCN(C)[C@@H]3Nc2ccccc21,inactive,
COc1cc2ccc(=O)oc2c(O)c1O[C@@H]1O[C@H](CO)[C@@H](O)[C@H](O)[C@H]1O,inactive,
C[C@]12CCC[C@](C)(C(=O)O)[C@@H]1CC[C@@]1(C)c3cocc3CC[C@H]21,inactive,

SMILES,Potency,outcome
COC1C(C)OC(OCC23C[C@@H]4[C@H](C)CC[C@H]4C4(C=O)CC2C=C(C(C)C)C34C(=O)O)[C@@H](O)[C@H]1O (stereo not given in full),inactive,
CCC(C)=C1OC(=O)[C@H](C)[C@H](O)[C@H](Cc2cccnc2)NC(=O)C(NC(=O)c2ncccc2O)C(C)OC1=O (stereo not given in full),inactive,
CCCCCC(=O)N[C@@H](CC(C)C)C(=O)N[C@H](C=O)CCC(=O)O (Hexanoyl-Leu-Glu-aldehyde),inactive,
C/C=C/C(=O)C1(O)CC2CC(C(=O)O)CC(C)C2C1C1=C2C(=O)NC(=O)C2=C(CCCCC)C(C)O1 (stereo not given),inactive,
Oc1ccc(C2Oc3cc(O)c4c(c3[C@@H]2c2cc(O)cc(O)c2)[C@H]2C(c3ccc(O)cc3)c3c(O)cc5c(c3[C@H]2C4c2ccc(O)cc2)[C@H](c2cc(O)cc(O)c2)C(c2ccc(O)cc2)O5)cc1 (stereo not given in full),inactive,
COc1cc([C@@H]2c3cc4c(cc3C[C@@]3(O[C@@H]5O[C@H](CO)[C@@H](O)[C@H](O)[C@H]5O)COC(=O)[C@H]23)OCO4)cc(OC)c1OC,0.0526 µM (active),
COc1cc2c(c(O)c1O)C(=O)c1c(coc1C)C2=O,inactive,
CC[C@@H](c1cc(OC)c(OC)cc1OC)[C@H](C)[C@@H](/C(C)=C/c1cc(OC)c(OC)cc1OC)c1cc(OC)c(OC)cc1OC,inactive,
C=CC(C)(C)C(=O)[C@@H](C)[C@@H]1CC[C@@](C)(C=C)O1,inactive,
CO/C=C/C(=O)c1cc2cnc3c(N)cc(=NC(=O)C(C)C)c([nH]1)c23,0.296 µM (active),
COC(=O)[C@@]12Oc3cccc(O)c3C(O)=C1C(=O)C[C@H](C)[C@H]2O,inactive,
CC(C)=CCCC(C)(O)[C@H]1CC=C(C)C(O)C1 (stereo not given in full),inactive,
COC12OC1(C13OC1(OC)C(=O)c1cc4cc(C)oc(=O)c4c(O)c1C3O)C(O)c1c(cc3cc(C)oc(=O)c3c1O)C2=O (stereo not given),inactive,
COc1c(O)cc2c(c1O)C(=O)c1c(coc1C)C2=O,inactive,
CN1CC[C@@]2([C@@]34CCN(C)[C@@H]3Nc3ccccc34)c3ccccc3N[C@@H]12,inactive,
C[C@@]12C[C@@H](C[C@@H]3C(=O)O[C@@H](c4ccoc4)[C@H](OC(=O)c4ccccc4)[C@@H]31)OC2=O,inactive,
C=C[C@]1(C)CC[C@@H]([C@H](C)C(=O)/C=C/C(C)(C)O)O1,inactive,
COc1cc(/C=C/C(=O)OC[C@@H](Cc2ccc(O)c(OC)c2)[C@@H](COC(=O)/C=C/c2ccc(O)c(OC)c2)Cc2ccc(O)c(OC)c2)ccc1O,13.2 µM (active),
C=C[C@](Cl)(CBr)CCC=C(C)C,inactive,
C/C1=C/[C@@H](C)[C@H](O)C/C=C/CC/C=C/C(=O)O[C@@H]1[C@H](C)C(=O)CCCC1CC(=O)NC(=O)C1,inactive,
